Compounds with a hit are over-represented: about 4.5% of the library has one in this group of screens.
GRK2 aptamer HTS: inhibitors of human GRK2 displacing RNA aptamer; P25098; bead flow cytometry, FAM-aptamer displacement from GRK2; inhibition of aptamer binding, % at 10 µM; actives 0.59% (n = 330,000); AID 488847;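 active = inhibition of aptamer binding above 40%, roughly 3 SD of noise, on plates passing a quality check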;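 also: median bead fluorescence of bound FAM aptamer so fluorescent compounds give negative values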
Efflux pump inh: blocks antifungal efflux pumps in multiplex yeast assay | S. cerevisiae Candida pump triplex, Nile Red efflux | actives 0.44% (n = 330,000) | inhibition, % at 10 µM;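 active = plate passing quality check with inhibition over a set limit, or well fluorescence over plate mean plus 4 SD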;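 also: Nile Red retained in pooled yeast measured as flow cytometry median fluorescence; 0% = buffer negative control and 100% = Enniatin B positive control; higher means more Nile Red kept so more efflux inhibition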
ALR inh: human ALR oxidase inhibition via reduced H2O2. actives 3.8% (n = 290,000). purified ALR, DTT oxidation, H2O2 HRP-luminol luminescence. AID 485317. P55789. inhibition, % (test concentration not listed);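 active = mean replicate inhibition above about 79%, with every replicate also reaching it, limit read from the data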
Target sequence (P55789 whole entry, looked up): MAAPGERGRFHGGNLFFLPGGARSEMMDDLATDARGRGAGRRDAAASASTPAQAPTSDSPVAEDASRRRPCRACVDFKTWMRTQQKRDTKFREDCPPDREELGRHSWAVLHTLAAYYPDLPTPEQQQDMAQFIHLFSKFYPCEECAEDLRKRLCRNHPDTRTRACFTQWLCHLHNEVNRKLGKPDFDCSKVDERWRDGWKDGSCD
Rtt109 HAT inh: C. albicans Rtt109 histone acetyltransferase inhibition; AID 540336; purified Rtt109/Vps75, ThioGlo CoA-SH fluorescence, 4 h; inhibition, % at 34.9 µM; Q5AAJ8; actives 0.16% (n = 330,000);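 active = inhibition of at least 50% in every replicate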
HDAC3 inhib: inhibitors of human histone deacetylase 3; recombinant HDAC3, fluorogenic peptide/trypsin coupled, fluorescence; O15379; AID 2718; actives 0.15% (n = 320,000); inhibition, % at 8.3 µM; in the data active = inhibition above about 26%, passing the limit was not always enough
Rce1 inhib: yeast Ras-converting enzyme inhibition; calls only; Q03530; yeast membranes, quenched prenylated peptide cleavage fluorescence; actives 0.27% (n = 290,000);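 active = fall in fluorescence gain of 50% or more versus controls, with final raw signal at or below 3038400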;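 also: plate controls were neutral control wells for no effect and wells lacking membranes for full effect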
Numbers without * were called inactive; i = inactive; / = not tested or not shown; + = active, no number.

SMILES	GRK2 aptamer HTS	Efflux pump inh	ALR inh	Rtt109 HAT inh	HDAC3 inhib	Rce1 inhib
N#CC1=C(S)N(c2ccccc2)C(c2cccs2)NC1=O (stereo not drawn)	1.0	0.0	22.8	109.3*	1.6	i
CCOCCn1c(CN2CCN(c3ccc(F)cc3)CC2)nc2c1c(=O)n(C)c(=O)n2C	2.0	0.0	98.5*	2.3	3.8	i
Cc1ccc(C(=O)NCCc2nnc3ccc(NCCCN4CCOCC4)nn23)cc1	0.0	-0.1	5.2	-7.9	1.4	i
CCCCc1nnc(NC(=O)CSc2nc(O)c(Cc3ccccc3)c(=O)[nH]2)s1	7.0	-0.1	99.0*	10.6	-2.1	i
CC(C)C[C@H](NC(=O)c1nc[nH]c1C(=O)NCC(=O)OC(C)(C)C)C(=O)OC(C)(C)C	1.0	0.3	-21.2	-27.7	30.3*	i
Cc1ccn2cc(-c3cccc(S(=O)(=O)N4CCCC4)c3)nc2c1	0.0	-0.1	97.4*	0.6	-17.0	i
Cc1ccc(-c2nc(Nc3ccc(N4CCOCC4)cc3)c3ccccc3n2)cc1	10.0	0.0	2.4	2.3	-1.2	+
CCN(Cc1ccccc1)C(=O)CCS(=O)(=O)c1ccc2c(c1)NC(=O)CO2	1.0	-0.1	3.1	3.9	2.2	i
COc1ccccc1NC(=O)C(C)OC(=O)/C(=C/c1ccccc1)NC(C)=O (stereo not drawn)	3.0	-0.1	14.3	3.9	-2.0	i
CC(=O)SCC(=O)N=c1sc2cc(F)ccc2n1C	1.0	0.4	99.0*	-1.6	-0.7	i
CCOC(=O)C1=C(COC(=O)c2ccc(Cl)nc2)NC(=O)NC1C (stereo not drawn)	/	/	/	13.8	/	/
O=C(Nc1ccc(-c2nc3ccccc3[nH]2)cc1)c1ccco1	1.0	-0.1	-2.0	5.3	4.4	i
COCCCN(CC(=O)O)S(=O)(=O)c1cccc(Cl)c1	1.0	-0.1	-18.8	-12.5	-3.1	i
COc1ccc(CC(=O)N/N=C(\C)CC(=O)Nc2ccc(N(C)C)cc2)cc1	0.0	0.0	94.5*	-16.8	-3.7	i
O=C(O)C1Nc2c(cccc2C(F)(F)F)C2C=CCC12 (stereo not drawn)	75.0*	-0.1	-29.3	/	2.7	i
COc1ccccc1/C=C/C(=O)NCC(=O)N/N=C/c1ccc2c(c1)OCO2	0.0	0.1	88.3*	4.7	8.9	i
CCOCCCNC(=S)N(CCO)Cc1cc2cc3c(cc2[nH]c1=O)OCCO3	0.0	-0.4	-31.3	-1.9	21.2	i
CC(C)OCC1CO1 (stereo not drawn)	4.0	0.2	-16.6	3.2	-4.8	/
CCOC(=O)c1c(C)c(C(=O)Nc2ccc(N(C)C)cc2)c(C)n1CC	4.0	-0.1	98.9*	3.8	-8.2	i
CC1CCC2(CC1)Nc1ccccc1C(=O)N2c1ccccc1 (stereo not drawn)	0.0	0.1	-2.4	-7.7	-19.9	i
COc1c(F)c(F)c(C(=O)O)c(Nc2ccc(C)cc2C)c1F	2.0	0.1	96.9*	-0.5	-0.1	i
CC1CN(C(=O)Nc2ccc3snnc3c2)c2ccccc21 (stereo not drawn)	2.0	0.0	94.0*	1.7	5.2	i
CCc1cccc(NC(=O)CSCc2nc3sc(C)c(C)c3c(=O)[nH]2)c1	0.0	-0.2	0.2	-1.8	-4.1	/
COc1ccc(CNC(=O)C(=O)NCC2OCCN2S(=O)(=O)c2ccc3c(c2)OCCO3)cc1 (stereo not drawn)	3.0	0.0	-19.1	-0.5	/	i
CSc1ncccc1C(=O)NC1CCN(Cc2ccccc2)CC1	0.0	0.1	-2.7	-3.6	5.9	i
SMILES	GRK2 aptamer HTS	Efflux pump inh	ALR inh	Rtt109 HAT inh	HDAC3 inhib	Rce1 inhib
Cc1cccc(-c2nc(CSCC(=O)NCCCN3CCOCC3)c(C)o2)c1	0.0	0.3	99.4*	-3.4	1.1	i
Cn1nc(OCC(=O)O)cc1C(F)(F)F	0.0	-0.2	-4.8	-4.8	1.8	i
O=C1N/C(=C/c2ccc(N3CCCC3)cc2)C(=O)N1c1ccccc1	2.0	0.1	0.7	0.0	0.4	i
Cn1nc(C(=O)N2CCN(C(c3ccccc3)c3ccccc3)CC2)c2ccccc2c1=O	0.0	0.1	-9.4	4.3	3.4	i
O=c1[nH]c(N/N=C/c2ccc(O)cc2)nc2ccccc12	0.0	0.0	94.7*	13.2	4.7	i
COC(=O)c1ccc2c(=O)n(CCN3CCOCC3)c(SCC(=O)Nc3ccc(C)cc3)nc2c1	3.0	0.6	99.0*	13.8	/	i
Cc1ccc(/C=C/S(=O)(=O)NCCC(=O)NCc2ccc(F)cc2)cc1	13.0	-0.1	-0.9	1.9	2.5	/
COc1cccc(C(=O)N2CCC(C(=O)NCc3ccco3)CC2)c1	0.0	-0.1	-8.0	2.4	-2.8	i

Bioassay records deposited in PubChem by several laboratories.
